Assay [1] in a line: Human pregnane X receptor (PXR) small molecule agonists, qHTS cell viability counter screen (AID 1346977). Further: nearly all actives have a fitted effect of over 50% in size. Summed up: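 Readout is CellTiter-Fluor fluorescence from PXR-Luc HepG2 cells. Plated cells rested 5hr, then were treated with compounds for 24hr at 37C and 5% CO2, with reagent present during the last hour.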
Background: qHTS replaces the single test concentration by a dilution series.

The nature of assay [2]: Caspase-3/7 induction in HepG2 cells by small molecules, qHTS assay (AID 1346978). Further: nearly all actives have a fitted effect of over 15% in size. Summed up:
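Caspase-3/7 induction was measured by Caspase-Glo 3/7 luminescence (30 min, room temperature) after a 17 hr compound exposure of wild-type HepG2 cells seeded at 2,000 per well and pre-incubated 5 hr.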

Assay [3] is described as follows: Caspase-3/7 induction in CHO-K1 cells by small molecules, qHTS cell viability counter screen (AID 1346979). Further: nearly all actives have a fitted effect of over 35% in size. The method in brief:
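To flag cytotoxic compounds, treated CHO-K1 wild-type cells were given CellTiter-Fluor at 16hr and read fluorescently after 1hr at 37C; the caspase-3/7 luminescence was measured in these same wells.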

The nature of assay [4]: Caspase-3/7 induction in CHO-K1 cells by small molecules, qHTS assay (AID 1346980). Further: nearly all actives have a fitted effect of over 15% in size. Summed up:
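Luminescent Caspase-Glo 3/7 read (30min, room temperature) quantified apoptosis induction. Cells were wild-type CHO-K1, treated with compound for 17hr at 37 C and 5% CO2.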

A short description of assay [5]: Caspase-3/7 induction in HepG2 cells by small molecules, qHTS cell viability counter screen (AID 1346981). Further: series mostly up to about 92 µM; nearly all actives have a fitted effect of over 30% in size. Summed up:
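Viability determined by CellTiter-Fluor fluorescence in HepG2 wells also used for the luminescent Caspase-Glo 3/7 read. Compounds were present for 16 hr at 37 C, 5% CO2 before reagent addition.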

Assay [6] deals with Nuclear receptor subfamily 1 group I member 2 (Homo sapiens) (UniProt O75469). Briefly: Human pregnane X receptor (PXR) small molecule agonists, qHTS assay (AID 1346982). Further: nearly all actives have a fitted effect of over 35% in size. Further: potency means the concentration at half of the fitted maximal effect. Summed up: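 Compound-induced hPXR transactivation of a CYP3A4 luciferase reporter was scored in HepG2 PXR-Luc cells over 24 hr at 37 C, 5% CO2, by luminescence.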
Sequence of Nuclear receptor subfamily 1 group I member 2 (Homo sapiens) (O75469 whole entry, looked up): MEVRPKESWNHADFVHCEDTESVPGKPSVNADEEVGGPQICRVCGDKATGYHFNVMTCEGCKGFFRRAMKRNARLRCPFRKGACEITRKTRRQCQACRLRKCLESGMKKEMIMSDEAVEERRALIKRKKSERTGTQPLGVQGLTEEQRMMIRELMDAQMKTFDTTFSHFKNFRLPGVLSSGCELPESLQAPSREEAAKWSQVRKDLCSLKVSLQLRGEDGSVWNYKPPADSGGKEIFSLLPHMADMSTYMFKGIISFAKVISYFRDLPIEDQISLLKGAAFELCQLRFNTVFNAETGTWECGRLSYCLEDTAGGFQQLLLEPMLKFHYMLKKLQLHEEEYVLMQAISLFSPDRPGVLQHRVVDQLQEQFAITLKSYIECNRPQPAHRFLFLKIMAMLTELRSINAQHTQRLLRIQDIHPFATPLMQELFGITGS
For assay [7], the target named is Cytochrome P450 2C9 (Homo sapiens) (UniProt P11712). Briefly: Cytochrome P450 Family 2 Subfamily C Member 9 (CYP2C9) small molecule antagonists: luciferase reporter qHTS assay (AID 1671198). Further: nearly all actives have a fitted effect of over 50% in size. Further: potency means the concentration at half of the fitted maximal effect. On activity change, negative = inhibition: series mostly up to about 120 µM. The method in brief: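 Enzyme-substrate mix preincubated with compound 10 min at room temperature; reaction started with NADPH regeneration solution, 1 h 37C. Luminescent luciferin product read after 20 min detection reagent.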
Sequence of Cytochrome P450 2C9 (Homo sapiens) (P11712 whole entry, looked up): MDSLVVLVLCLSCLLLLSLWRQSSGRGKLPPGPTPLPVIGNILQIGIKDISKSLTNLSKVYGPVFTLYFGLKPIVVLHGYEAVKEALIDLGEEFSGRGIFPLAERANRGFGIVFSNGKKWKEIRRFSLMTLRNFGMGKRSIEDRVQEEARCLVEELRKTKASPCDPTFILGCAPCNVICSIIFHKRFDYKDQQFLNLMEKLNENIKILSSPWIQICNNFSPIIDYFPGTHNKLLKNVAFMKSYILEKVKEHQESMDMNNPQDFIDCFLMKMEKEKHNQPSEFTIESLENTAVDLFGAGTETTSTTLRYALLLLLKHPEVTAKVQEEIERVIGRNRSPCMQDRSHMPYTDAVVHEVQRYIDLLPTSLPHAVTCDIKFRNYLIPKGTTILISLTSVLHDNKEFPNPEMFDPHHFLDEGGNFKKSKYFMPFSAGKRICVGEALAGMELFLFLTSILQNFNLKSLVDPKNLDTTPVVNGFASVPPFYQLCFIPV
In general terms: Reporter assays use an easily measured gene product as a stand-in for the process of interest.

Assay [8] has as its target Cytochrome P450 1A2 (Homo sapiens) (UniProt P05177). Briefly: Cytochrome P450 Family 1 Subfamily A Member 2 (CYP1A2) small molecule antagonists: luciferase reporter qHTS assay (AID 1671199). Further: nearly all actives have a fitted effect of over 50% in size. Further: potency means the concentration at half of the fitted maximal effect. On activity change, negative = inhibition: series mostly up to about 120 µM. The method in brief:
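Enzymatic CYP1A2 assay, human, luminescent: 10 min compound–enzyme–substrate preincubation, 1 h NADPH-dependent turnover, 20 min detection step, room temperature throughout. Reduced light indicates lower CYP1A2 activity.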

Assay [9] concerns the target Voltage-gated inwardly rectifying potassium channel KCNH2 (Homo sapiens) (UniProt Q12809). As to the kind of experiment: Human Ether-a-go-go-Related Gene (hERG) channel small molecule antagonists: fluorescence cell-based qHTS assay (AID 1671200).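 Further: hERG-expressing U2OS cells given a thallium stimulus after FluxOR II dye loading; series mostly up to about 77 µM; nearly all actives have a fitted effect of over 50% in size.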 Summed up: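 Measured: Tl+ flux via fluorescence (480/540 nm) in hERG-expressing U2OS cells after 1 h dye loading at room temperature.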
(Block of hERG is tested as a sign of cardiac risk.)

Assay [10] deals with Cytochrome P450 3A4 (Homo sapiens) (UniProt P08684). As to the kind of experiment: Cytochrome P450 Family 3 Subfamily A Member 4 (CYP3A4) small molecule antagonists: luciferase reporter qHTS assay (AID 1671201). Further: nearly all actives have a fitted effect of over 50% in size. Further: potency means the concentration at half of the fitted maximal effect. On activity change, negative = inhibition: series mostly up to about 120 µM. Summed up:
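Setup: enzyme-substrate mix, compound pin transfer, 10 min RT. Reaction: NADPH regeneration solution, 1 h RT. Readout: detection reagent stops turnover, luminescence measured after 20 min, expressed in relative luminescence units.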

For assay [11], the target named is Nuclear receptor subfamily 1 group I member 2 (Rattus norvegicus) (UniProt Q9R1A7). As to the kind of experiment: Rat pregnane X receptor (rPXR) activation by small molecules, qHTS assay (AID 1346983). Further: nearly all actives have a fitted effect of over 20% in size. Further: potency means the concentration at half of the fitted maximal effect. As to conditions: rPXR luciferase reporter cells, One-Glo luminescence, 24 h; max activation: hits give high values. The method in brief:
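Luminescent readout (One-Glo luciferase, 30 min room temperature) followed 24 hr compound treatment at 37 C of rPXR cells plated 2,000 per well and preincubated 5hr; qHTS format with compounds delivered in DMSO.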

Assay [12] addresses Cytochrome P450 2D6 (Homo sapiens) (UniProt P10635). As to the kind of experiment: Cytochrome P450 Family 2 Subfamily D Member 6 (CYP2D6) small molecule antagonists: luciferase reporter qHTS assay (AID 1671196). Further: nearly all actives have a fitted effect of over 50% in size. Further: potency means the concentration at half of the fitted maximal effect. On activity change, negative = inhibition: series mostly up to about 120 µM. The method in brief:
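Each well received CYP2D6 with its proluciferin substrate and chemical, sat 10 min, then got NADPH regeneration solution for 1 h at room temperature. Luminescence in RLU served as the activity measure.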

Assay [13] addresses Cytochrome P450 2C19 (Homo sapiens) (UniProt P33261). As to the kind of experiment: Cytochrome P450 Family 2 Subfamily C Member 19 (CYP2C19) small molecule antagonists: luciferase reporter qHTS assay (AID 1671197). Further: nearly all actives have a fitted effect of over 65% in size. Further: potency means the concentration at half of the fitted maximal effect. On activity change, negative = inhibition: series mostly up to about 120 µM. Summed up:
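Compounds were tested on CYP2C19 activity via proluciferin conversion to luciferin. The 37C, 1 h reaction followed NADPH addition; detection reagent stopped it.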

Assay [14] deals with Nuclear receptor subfamily 1 group I member 2 (Homo sapiens) (UniProt O75469). As to the kind of experiment: CYP3A4 induction through human pregnane X receptor (PXR) by small molecules, qHTS assay (AID 1346984). Further: nearly all actives have a fitted effect of over 40% in size. Summed up: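 Readings come from a luciferase reporter: DPX-2 cells, which are HepG2 cotransfected with PXR and a CYP3A4-promoter construct, were exposed to test compounds for 24 h at 37C before One-Glo detection.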

For assay [15] the target is unchanged. As to the kind of experiment: Human pregnane X receptor (PXR) activation by small molecules, qHTS assay (AID 1346985). Further: nearly all actives have a fitted effect of over 40% in size. The method in brief: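 DPX-2 cells (HepG2 co-transfected with a PXR response element and a CYP3A4-promoter luciferase construct) were seeded at 2,000 per well, rested 5 hr at 37C, then exposed to DMSO-dissolved compounds for 24 hr. Activation was read as luciferase luminescence.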

Unmarked numbers belong to inactive results. Inconclusive results are not listed. Activity calls are given as the source filed them. The call rests on the fitted dose curve; in most records, active means well fitted curve in the direction sought with a large enough effect in the repeat runs; inconclusive means weak or mixed curves; inactive means no such curve, though single readings can be large; an effect the other way counts as inactive or inconclusive.
On the % scale 0 is the no-effect control and ±100 the full control effect.

Sequence of Cytochrome P450 2D6 (Homo sapiens) (P10635 whole entry, looked up): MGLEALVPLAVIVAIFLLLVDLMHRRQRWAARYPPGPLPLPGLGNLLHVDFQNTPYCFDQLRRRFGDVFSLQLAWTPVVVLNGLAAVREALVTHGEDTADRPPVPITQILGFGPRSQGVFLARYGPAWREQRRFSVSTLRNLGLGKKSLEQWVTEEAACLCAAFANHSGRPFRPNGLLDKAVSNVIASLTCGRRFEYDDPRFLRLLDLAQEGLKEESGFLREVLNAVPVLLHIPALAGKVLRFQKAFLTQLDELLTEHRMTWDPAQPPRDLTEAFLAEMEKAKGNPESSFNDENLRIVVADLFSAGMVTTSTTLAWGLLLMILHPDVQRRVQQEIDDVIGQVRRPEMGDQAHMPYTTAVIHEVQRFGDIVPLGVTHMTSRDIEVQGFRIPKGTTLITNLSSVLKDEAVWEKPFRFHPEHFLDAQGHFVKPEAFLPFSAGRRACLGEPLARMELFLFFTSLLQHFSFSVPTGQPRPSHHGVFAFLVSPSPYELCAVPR
Sequence of Cytochrome P450 1A2 (Homo sapiens) (P05177 whole entry, looked up): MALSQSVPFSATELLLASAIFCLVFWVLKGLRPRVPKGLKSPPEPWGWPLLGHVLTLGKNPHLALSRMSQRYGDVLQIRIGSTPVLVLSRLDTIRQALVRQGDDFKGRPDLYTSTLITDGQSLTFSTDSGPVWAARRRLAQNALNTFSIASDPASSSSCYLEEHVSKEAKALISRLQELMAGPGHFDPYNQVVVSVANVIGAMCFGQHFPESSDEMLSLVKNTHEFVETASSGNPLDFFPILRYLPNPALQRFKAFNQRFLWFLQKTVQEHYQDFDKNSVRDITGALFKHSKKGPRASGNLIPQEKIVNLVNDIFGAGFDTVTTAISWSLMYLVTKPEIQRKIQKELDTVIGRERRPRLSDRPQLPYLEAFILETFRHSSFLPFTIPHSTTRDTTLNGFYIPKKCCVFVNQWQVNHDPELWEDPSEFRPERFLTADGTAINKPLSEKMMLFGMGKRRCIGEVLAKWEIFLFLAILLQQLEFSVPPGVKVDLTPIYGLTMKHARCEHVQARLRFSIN
Sequence of Cytochrome P450 2C19 (Homo sapiens) (P33261 whole entry, looked up): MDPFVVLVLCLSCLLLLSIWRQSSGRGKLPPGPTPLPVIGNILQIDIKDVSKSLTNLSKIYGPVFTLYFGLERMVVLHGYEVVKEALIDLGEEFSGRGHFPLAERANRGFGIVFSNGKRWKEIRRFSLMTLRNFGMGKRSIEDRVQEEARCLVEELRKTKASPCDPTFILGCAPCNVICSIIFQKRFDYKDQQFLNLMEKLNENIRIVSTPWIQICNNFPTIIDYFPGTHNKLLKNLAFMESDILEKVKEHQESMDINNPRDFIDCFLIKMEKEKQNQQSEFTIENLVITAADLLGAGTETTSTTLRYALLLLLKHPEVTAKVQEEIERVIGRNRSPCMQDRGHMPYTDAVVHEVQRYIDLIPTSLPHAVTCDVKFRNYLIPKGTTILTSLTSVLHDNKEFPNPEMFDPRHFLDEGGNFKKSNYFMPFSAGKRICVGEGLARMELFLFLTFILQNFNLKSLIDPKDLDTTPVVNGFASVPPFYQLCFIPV
Sequence of Cytochrome P450 3A4 (Homo sapiens) (P08684 whole entry, looked up): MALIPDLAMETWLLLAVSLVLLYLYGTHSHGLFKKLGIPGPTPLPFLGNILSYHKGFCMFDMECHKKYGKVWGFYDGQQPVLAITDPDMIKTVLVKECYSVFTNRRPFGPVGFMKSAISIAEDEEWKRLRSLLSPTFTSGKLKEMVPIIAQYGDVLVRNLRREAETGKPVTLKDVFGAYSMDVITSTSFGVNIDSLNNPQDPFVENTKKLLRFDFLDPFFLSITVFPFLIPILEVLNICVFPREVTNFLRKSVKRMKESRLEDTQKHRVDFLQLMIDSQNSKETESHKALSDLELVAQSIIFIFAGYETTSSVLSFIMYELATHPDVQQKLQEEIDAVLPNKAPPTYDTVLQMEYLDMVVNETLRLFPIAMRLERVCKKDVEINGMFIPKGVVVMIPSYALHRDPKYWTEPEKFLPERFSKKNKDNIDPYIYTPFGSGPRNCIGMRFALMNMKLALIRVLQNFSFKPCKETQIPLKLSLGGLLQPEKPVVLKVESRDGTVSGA
Sequence of Voltage-gated inwardly rectifying potassium channel KCNH2 (Homo sapiens) (Q12809 whole entry, looked up): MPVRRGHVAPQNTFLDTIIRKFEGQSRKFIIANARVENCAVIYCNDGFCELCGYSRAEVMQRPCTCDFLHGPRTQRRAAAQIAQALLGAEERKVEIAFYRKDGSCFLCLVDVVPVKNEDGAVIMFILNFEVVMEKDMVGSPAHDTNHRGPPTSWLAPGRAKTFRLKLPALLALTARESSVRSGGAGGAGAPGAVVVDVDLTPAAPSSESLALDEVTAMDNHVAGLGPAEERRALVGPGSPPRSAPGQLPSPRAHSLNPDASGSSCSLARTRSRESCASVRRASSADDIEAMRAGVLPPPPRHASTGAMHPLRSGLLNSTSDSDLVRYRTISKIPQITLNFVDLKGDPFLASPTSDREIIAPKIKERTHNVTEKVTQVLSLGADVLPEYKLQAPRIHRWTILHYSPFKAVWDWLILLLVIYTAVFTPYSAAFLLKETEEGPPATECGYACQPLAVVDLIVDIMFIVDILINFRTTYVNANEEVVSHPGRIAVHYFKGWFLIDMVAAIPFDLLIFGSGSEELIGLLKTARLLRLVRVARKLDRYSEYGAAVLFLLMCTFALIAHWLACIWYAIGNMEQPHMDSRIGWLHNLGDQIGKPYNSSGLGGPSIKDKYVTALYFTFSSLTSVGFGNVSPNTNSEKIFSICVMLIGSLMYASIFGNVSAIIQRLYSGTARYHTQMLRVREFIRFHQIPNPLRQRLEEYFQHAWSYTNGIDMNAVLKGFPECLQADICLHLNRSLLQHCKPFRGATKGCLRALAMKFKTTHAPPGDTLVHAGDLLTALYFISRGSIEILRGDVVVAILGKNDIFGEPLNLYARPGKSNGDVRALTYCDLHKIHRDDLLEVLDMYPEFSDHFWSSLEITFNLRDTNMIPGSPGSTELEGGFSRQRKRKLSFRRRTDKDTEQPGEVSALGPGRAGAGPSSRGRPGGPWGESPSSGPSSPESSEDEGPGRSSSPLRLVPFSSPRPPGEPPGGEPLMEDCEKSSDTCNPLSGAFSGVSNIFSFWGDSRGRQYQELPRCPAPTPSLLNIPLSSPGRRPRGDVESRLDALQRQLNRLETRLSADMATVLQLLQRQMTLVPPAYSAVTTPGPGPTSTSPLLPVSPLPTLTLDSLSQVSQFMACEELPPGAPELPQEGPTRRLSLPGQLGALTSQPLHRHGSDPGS
Sequence of Nuclear receptor subfamily 1 group I member 2 (Rattus norvegicus) (Q9R1A7 whole entry, looked up): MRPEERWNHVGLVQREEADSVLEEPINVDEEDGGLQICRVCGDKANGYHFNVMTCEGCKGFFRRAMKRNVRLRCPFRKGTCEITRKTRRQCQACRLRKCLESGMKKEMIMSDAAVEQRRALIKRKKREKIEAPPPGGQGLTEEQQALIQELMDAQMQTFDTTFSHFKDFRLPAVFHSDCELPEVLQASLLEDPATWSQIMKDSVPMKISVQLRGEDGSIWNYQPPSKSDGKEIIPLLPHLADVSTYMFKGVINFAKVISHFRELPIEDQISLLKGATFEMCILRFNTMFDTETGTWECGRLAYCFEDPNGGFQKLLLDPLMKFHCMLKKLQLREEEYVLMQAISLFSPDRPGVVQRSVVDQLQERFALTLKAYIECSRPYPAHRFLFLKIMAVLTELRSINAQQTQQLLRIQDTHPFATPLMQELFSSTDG

Consider `[O-][n+]1ccc(Cl)cc1`, for which the Potency result in assay [1], in [2], in [3], in assay [4], in assay [5] and in assay [6] was “inactive” each time. Also, the Potency result in [7], in assay [8], in assay [9] and in [10] was “inactive” each time.
Consider `CCCc1nc(C)c2c(=O)[nH]c(-c3cc(S(=O)(=O)N4CCN(CC)CC4)ccc3OCC)nn12`, for which the Potency result in assay [1], in assay [2], in assay [3], in assay [5], in assay [12] and in [13] was “inactive” in each case. The Potency entry in assay [8] and in assay [9] was “inactive” each time. In addition, the Potency in assay [11] was 3.55 µM (active).
Turning to `Nc1cccc2c(=O)[nH][nH]c(=O)c12`, the Potency result in assay [1], in [2], in assay [3], in assay [4], in assay [5] and in assay [6] was “inactive” each time. The Potency entry in assay [13], in [7] and in assay [10] was “inactive” throughout. Moreover, the Potency in [12] was 5.05 µM (active).
`CC1(C)[C@@H]2CC[C@]3(C2)[C@@H]1C(=O)CCC3(C)C`: the Potency result in [1], in [2], in assay [3], in assay [5] and in [8] was “inactive” each time. Also, the Potency in assay [6] was 9.69 µM (active); in assay [12] it was 31.7 µM (active); in assay [13], 39.9 µM (active); in [10] it was 17.8 µM (active).
On to `CCCCCCCCCCCCSC#N`, for which the Potency result in [1], in assay [2], in [3], in assay [5], in assay [6] and in assay [12] was “inactive” throughout. The Potency entry in [9] and in assay [10] was “inactive” in each case. Further, in assay [8], the Potency is 7.96 µM (active).
For the compound `COC(=O)Cc1cccc2ccccc12`, the Potency result in assay [1], in assay [2], in assay [3], in assay [4], in assay [6] and in assay [7] was “inactive” throughout. Further, the Potency entry in [9] and in assay [10] was “inactive” throughout. Moreover, the Potency is 79.6 µM (active) in assay [13] and 20 µM (active) in assay [8].
For `CC(C)CCCCCCCOC(=O)c1ccc(C(=O)OCCCCCCCC(C)C)c(C(=O)OCCCCCCCC(C)C)c1`, the Potency result in assay [2], in assay [4], in assay [5], in assay [12], in assay [13] and in assay [9] was “inactive” throughout. In addition, the Potency in assay [6] was 19 µM (active).
`CCOC(=O)CC(O)(CC(=O)OCC)C(=O)OCC`: the Potency entry in assay [1], in assay [2], in assay [3], in assay [4], in [5] and in [6] was “inactive” each time. Besides, the Potency entry in [12], in [9] and in [10] was “inactive” each time. For the same compound, the Potency in assay [13] was 35.6 µM (active); in [7], 8.94 µM (active).
Turning to `CCOC(OCC)OCC`, the Potency entry in assay [1], in assay [2], in assay [3], in assay [4], in [5] and in assay [6] was “inactive” throughout. For the same compound, the Potency result in [12], in assay [7], in assay [9] and in assay [10] was “inactive” each time.
As to `CC(C)(O)C(=O)O`, the Potency entry in [2], in [3], in [4], in assay [5], in [6] and in assay [13] was “inactive” each time. Besides, the Potency entry in assay [7], in [9] and in assay [10] was “inactive” each time.
Take `CCCN(C1CCN(C(=O)C2CCNCC2)CC1)[C@@H]1CCc2ccc(OC)cc2C1`: the Potency result in assay [3], in [4], in [5], in [6], in assay [7] and in [8] was “inactive” throughout. In assay [12], the Potency was 10 µM (active).
Turning to `CCC(=O)O[C@]1(C(=O)COC)[C@@H](C)C[C@H]2[C@@H]3CCC4=CC(=O)C=C[C@]4(C)C3(F)[C@@H](O)C[C@@]21C` (stereo partly specified), the Potency result in assay [1], in assay [2], in assay [3], in assay [4], in [5] and in [13] was “inactive” in each case. Besides, the Potency result in assay [8] was “inactive”. Moreover, the results for the Potency in [6] and in assay [12] were 16.8 µM (active) and 15.5 µM (active), respectively.
Regarding `CCOc1ccc(NC(C)=O)cc1N`, the Potency entry in [1], in assay [2], in assay [3], in assay [4], in assay [5] and in assay [9] was “inactive” throughout. The Potency was 31.1 µM (active) in assay [6], 36.1 µM (active) in assay [13] and 16.1 µM (active) in assay [8].
As for `CC1=CC(=C(c2ccc(N)cc2)c2ccc(N)cc2)C=CC1=N`, in [2], the caspase activation is 0.381% [at 8.39 µM]. The caspase-3/7 activation in assay [4] is 1.62% [at 8.39 µM]. The activation in assay [6] was -7.87% [at 8.39 µM]. For the same compound, the max activation in assay [11] was -21.7%. For the same compound, the Potency result in [14] and in [15] was “inactive” each time. The activity change, negative = inhibition in [9] was -5.88% [at 6.97 µM]. Besides, the Potency in assay [10] was 2.86 µM (active).
In the case of `FC1(F)C(F)(F)C(F)(F)C2(F)C(F)(C1(F)F)C(F)(F)C(F)(F)C1(F)C(F)(F)C(F)(F)C(F)(F)C(F)(F)C12F` (stereo unspecified), the Potency entry in [1], in assay [2], in assay [5], in assay [6], in assay [12] and in assay [13] was “inactive” each time. The Potency entry in assay [7], in assay [8], in assay [9] and in assay [10] was “inactive” each time.
In the case of `Oc1ccc(Oc2ccccc2)cc1`, the Potency result in assay [1], in assay [2], in assay [4], in assay [5], in assay [9] and in [10] was “inactive” each time. Moreover, the Potency is 46.1 µM (active) in assay [6], 26.8 µM (active) in assay [12], 26.8 µM (active) in [13] and 26.8 µM (active) in [7].
Consider `O=C(O)c1ccccc1-n1cc(C(=O)O)c(=O)c2cc(Nc3c(F)cc(F)cc3Cl)c(Cl)cc21`, for which the Potency result in [1], in assay [2], in assay [3], in assay [4], in [5] and in assay [6] was “inactive” throughout. The Potency entry in assay [12], in assay [13], in assay [8] and in [10] was “inactive” in each case.
Consider `CCCCOC(=O)C(C)Oc1ccc(Oc2ccc(C(F)(F)F)cn2)cc1` (stereo unspecified), for which the Potency entry in [1], in assay [2], in [3], in assay [4], in assay [5] and in assay [6] was “inactive” each time. Also, the Potency result in [10] was “inactive”. The results for the Potency in assay [13], in assay [7] and in assay [8] were 50.2 µM (active), 22.4 µM (active) and 22.4 µM (active), respectively.
As to `CCCCCCCCCCCC(=O)OCC`, the Potency result in assay [1], in assay [2], in assay [3], in [4], in [5] and in assay [6] was “inactive” throughout. The Potency result in assay [12], in assay [8], in [9] and in assay [10] was “inactive” in each case.
With `CC(Cc1ccccc1)(NC(=O)CN)c1ccccc1` (stereo unspecified), the Potency entry in assay [1], in [2], in assay [3] and in [5] was “inactive” each time.

Values taken from PubChem BioAssay (Tox21).
